Measurements: PubChem BioAssay (Tox21)
Inconclusive results are not listed. Where a call stands in place of a potency, no number is given. Activity calls are given as the source filed them. Calls come from the whole dose curve.

These compounds were tested against Retinoic acid receptor RXR-alpha (Homo sapiens) (UniProt P19793) (assay: qHTS assay to identify small molecule agonists of the RXR signaling pathway (AID 1159527; note: nearly all actives have a fitted effect of over 35% in size)). Conditions: HEK293T RXRa-UAS-bla, beta-lactamase ratio, 16 h; series mostly up to 76.8 µM.
In short: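 qHTS of the Tox21 10K library in GeneBLAzer RXR-alpha HEK 293T cells carrying a beta-lactamase reporter […]; 16 hr treatment, 9-cis retinoic acid as agonist control, FRET read-out.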

Retinoic acid receptor RXR-alpha (Homo sapiens), sequence (P19793 whole entry, looked up): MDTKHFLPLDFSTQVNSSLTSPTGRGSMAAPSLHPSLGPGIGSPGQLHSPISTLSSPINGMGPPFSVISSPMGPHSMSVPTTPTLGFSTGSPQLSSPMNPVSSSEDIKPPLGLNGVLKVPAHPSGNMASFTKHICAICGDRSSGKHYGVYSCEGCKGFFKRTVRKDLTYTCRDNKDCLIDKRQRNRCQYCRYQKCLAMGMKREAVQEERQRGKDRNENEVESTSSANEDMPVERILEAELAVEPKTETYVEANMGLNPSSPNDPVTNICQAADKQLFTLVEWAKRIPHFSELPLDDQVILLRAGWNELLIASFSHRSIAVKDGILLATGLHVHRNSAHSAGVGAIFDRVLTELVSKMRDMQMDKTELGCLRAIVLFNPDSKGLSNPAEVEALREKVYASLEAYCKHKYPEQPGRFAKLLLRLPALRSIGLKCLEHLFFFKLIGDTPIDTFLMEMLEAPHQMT

Structure (SMILES) | Potency
CC(=O)O[C@H]1C[C@@H]2CC[C@@H]3[C@H](CC[C@@]4(C)[C@H]3C[C@H]([N+]3(C)CCCCC3)[C@@H]4OC(C)=O)[C@@]2(C)C[C@@H]1N1CCCCC1 | inactive
CN(C)C/C=C(/c1ccc(Br)cc1)c1cccnc1 | inactive
O=c1[nH]cnc2ccccc12 | inactive
CC(C)c1ccccc1C(C)C | inactive
CC(=O)[C@@]1(O)CC[C@H]2[C@@H]3C[C@H](C)C4=CC(=O)CC[C@]4(C)[C@H]3CC[C@@]21C | inactive
C#CCOC(=O)[C@@H](C)Oc1ccc(Oc2ncc(Cl)cc2F)cc1 | inactive
CN(C)CC[C@@H](c1ccc(Br)cc1)c1ccccn1 | inactive
O=C(NN1CCCC1)NS(=O)(=O)c1ccc(Cl)cc1 | inactive
O=C1Nc2cc(Cl)ccc2Oc2ccccc21 | inactive
Oc1ccc(O)c2c(O)cccc12 | inactive
Cc1cc(C)c(S(=O)(=O)O)cc1N=Nc1cc(S(=O)(=O)O)c2ccccc2c1O | inactive
CCCCCOC(=O)c1ccc(O)cc1 | inactive
